Experiment [1] is described as follows: Drug repurposing screens with cells derived from glioblastoma tumor samples (AID 1345199). Further: nearly all actives have a fitted effect of over 40% in size. Further: potency means the concentration at half of the fitted maximal effect. On activity, negative = cell killing: on the % scale 0 is the no-effect control and ±100 the full control effect. The following applies: GBM patient neurospheres viability, ATP luminescence, 48 h. The method in brief:
(§1)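 Primary testing used CD133+ neurospheres from four GBM patients, seven concentrations, 48 h exposure and ATP-based viability; confirmation added three slower-growing patient lines.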

The test system of experiment [2] is astro (control astrocytes). Described as above. The following applies: viability, ATP luminescence, 48 h; series mostly up to 45.9 µM. A digest of the protocol: as §1
Experiment [3] has as its target Nuclear receptor subfamily 1 group I member 2 (Rattus norvegicus) (UniProt Q9R1A7). As to the kind of experiment: qHTS assay for small molecule activators of the rat pregnane X receptor (rPXR) signaling pathway (AID 651751; call rule not given here; further: 0% is about no effect). The following applies: rPXR reporter cells, luciferase (One-Glo), 24 h. A general note: qHTS replaces the single test concentration by a dilution series.

Experiment [4] in a line: qHTS assay for small molecule activators of the human pregnane X receptor (PXR) signaling pathway (AID 720659; call rule not given here; further: 0% is about no effect). The following applies: DPX-2 HepG2 CYP3A4-luciferase, 24 h; series mostly up to 92.3 µM.
The nature of experiment [5]: qHTS assay to identify inhibitors of the type 1 interferon - major histocompatibility complex class I in skeletal muscle: Counter screen cell viability and HiBit confirmation (AID 1347412). Further: on the % scale 0 is the no-effect control and ±100 the full control effect; nearly all actives have a fitted effect of over 60% in size. The following applies: iHSKM muscle cells + IFN-b, HiBiT or CellTiter-Glo, 24 h; Potency: HiBiT; Viability, at 45.9 µM (top of the series). The method in brief:
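Human myoblast knock-in line, 4.0 ng/ml IFN-beta stimulation, 24 h compound treatment. Endpoints: HiBiT lytic luminescence (HLA-B level) and CellTiter Glo (ATP). Dosing 12 concentrations, 3-fold steps, 46 uM highest final.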

[6] abbreviates: at 45.9 µM (top of the series), tumour line B.
Where [7] appears, read: at 45.9 µM (top of the series), tumour line D.
[8] abbreviates: at 46 µM (top of the series), tumour line A.
Setting [9] is: at 46.1 µM (top of the series), tumour line C.
[10] abbreviates: at 91.6 µM (top of the series), tumour line B.
[11] abbreviates: at 99.2 µM (top of the series), tumour line C.

“And” between values parts separate entries of the source, which are not always exact repeats. Equal values may be shown once. Values without a mark were called inactive. Results filed as inconclusive are left out. More than one record can exist for a structure, and the calls need not agree. The source made the active and inactive calls. Unless noted, the call rests on the fitted dose curve; in most records, active means well fitted curve in the direction sought with a large enough effect; inconclusive means small, poorly fitted or top-dose-only effect, or another doubt; inactive means no such curve, though single readings can be large; an effect the other way counts as inactive or inconclusive.

Chain of Nuclear receptor subfamily 1 group I member 2 (Rattus norvegicus) (Q9R1A7 whole entry, looked up): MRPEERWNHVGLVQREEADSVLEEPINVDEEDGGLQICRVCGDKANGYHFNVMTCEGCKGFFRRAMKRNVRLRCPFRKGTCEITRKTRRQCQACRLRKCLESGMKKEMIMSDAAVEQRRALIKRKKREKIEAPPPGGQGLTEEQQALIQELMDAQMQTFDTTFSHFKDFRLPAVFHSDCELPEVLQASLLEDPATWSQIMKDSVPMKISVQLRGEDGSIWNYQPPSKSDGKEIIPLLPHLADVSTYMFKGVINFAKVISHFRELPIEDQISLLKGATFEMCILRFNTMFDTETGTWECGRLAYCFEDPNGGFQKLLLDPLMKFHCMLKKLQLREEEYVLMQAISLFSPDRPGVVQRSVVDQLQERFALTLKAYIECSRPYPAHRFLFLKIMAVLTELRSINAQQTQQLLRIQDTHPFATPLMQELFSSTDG

Consider `CC1c2ccccc2CN1NC(=O)c1ccc(Cl)c(S(N)(=O)=O)c1` (configuration not stated), for which the activity, negative = cell killing in experiment [1] (setting [6]) was -2.5%; in experiment [1] (setting [7]) it was -6.17%; in experiment [1] (setting [8]) it was -22.8%; in experiment [1] (setting [9]), -11.2%. Also, in experiment [2], the Potency result is “inactive”.

Take `O=C(Oc1ccccc1)c1ccccc1O`: the activity, negative = cell killing in experiment [1] (setting [8]) is -25.7%.

Take `Cc1cccc(N(C)C(=S)Oc2ccc3c(c2)CCC3)c1`: the Potency in experiment [1] (tumour line D) is 20 µM (active).

Take `N#C/C(=C1/SC[C@@H](c2ccc(Cl)cc2Cl)S1)n1ccnc1`: in experiment [1] (tumour line D), the Potency is 11.2 µM (active).

Consider `CCCCCCCCCCCCCCCCCCNC(=O)OC1CCN(C(=O)OC[C@H](COC(=O)N(Cc2cccc[n+]2CC)C(=O)c2ccccc2OC)OC)CC1`, for which the Potency in experiment [2] is 10 µM (active).

Consider `O=C1NCCN1CCN1CCC(c2cn(-c3ccc(F)cc3)c3ccc(Cl)cc23)CC1`, for which the Potency in experiment [2] was 17.8 µM (active).

Turning to `CCCCCC[C@@H](CCC)C(=O)O`, the activity, negative = cell killing in experiment [1] (setting [6]) was -11.8%; in experiment [1] (setting [7]), -7.11%; in experiment [1] (setting [9]), -6.46%. For the same compound, the Potency result in experiment [2] was “inactive”.

On to `Oc1ccc(CCNCCCCCCNCCc2ccccc2)cc1O`, for which, in experiment [1] (setting [6]), the activity, negative = cell killing is -20.6%. Moreover, in experiment [1] (tumour line A), the Potency was 17.8 µM (active). Moreover, the Potency entry in experiment [2] was “inactive”.

Turning to `C[C@@]12CCC[C@H]1[C@@H]1CC[C@H]3C[C@@H](O)CC[C@]3(C)[C@H]1CC2`, the activity, negative = cell killing in experiment [1] (setting [6]) is -21.2%. Besides, the Potency in experiment [1] (tumour line A) was 7.08 µM (active). In experiment [2], the Potency result is “inactive”.

On to `CCCCCOc1ccc(C2SC(=O)NC2=O)cc1OCC` (configuration not stated), for which the activity, negative = cell killing was -6.4% in experiment [1] (setting [6]), -4.3% in experiment [1] (setting [7]) and -14.2% in experiment [1] (setting [9]). The Potency entry in experiment [2] was “inactive”.

Regarding `CCCC(=O)c1cc(O)c(O)cc1O`, the activity, negative = cell killing in experiment [1] (setting [10]) is -19.8%; in experiment [1] (setting [11]), -23.6%. The max response in experiment [3] is -4.26%. The result in experiment [4] was inactive.

`C=CCOc1cc(Cl)ccc1C(=O)NCCN(CC)CC`: the activity, negative = cell killing in experiment [1] (setting [6]) is -22.9%; in experiment [1] (setting [9]), 2.19%. For the same compound, in experiment [1] (tumour line A), the Potency is 10 µM (active). In addition, the Potency result in experiment [2] is “inactive”.

As to `Cc1cc(C(C)(C)C)c(O)c(C(C)(C)C)c1`, in experiment [1] (setting [9]), the activity, negative = cell killing is -15.8%. The Potency entry in experiment [2] was “inactive”. Besides, the max response in experiment [3] was -5.78% and 3.32%.

Turning to `CC(C)(c1ccc(O)cc1)c1ccc(O)cc1`, the activity, negative = cell killing in experiment [1] (setting [10]) is -24%; in experiment [1] (setting [11]) it was -43.4%. Besides, the max response in experiment [3] was 7.46% and 2.86% and -5.15%.

Consider `CO[C@@H]1[C@@H](OC)[C@H](C)[C@@](O)(CC(=O)O)O[C@H]1[C@H](C)[C@H]1O[C@@]2(CC[C@@](C)([C@H]3CC[C@@](C)([C@@H]4O[C@@H]([C@H]5O[C@](C)(O)[C@H](C)C[C@@H]5C)C[C@@H]4OC4C[C@H](OC)[C@@H](OC)[C@H](C)O4)O3)O2)C[C@H](O)[C@H]1C` (some centres not stated), for which, in experiment [2], the Potency was 1.58 µM (active).

For the compound `CCN1C(=O)c2ccccc2C1Nc1ccc(OCCN2CCCCC2)cc1` (configuration not stated), the activity, negative = cell killing in experiment [1] (setting [6]) is -27.4%. Besides, the Potency in experiment [1] (tumour line A) was 7.94 µM (active). In addition, the Potency entry in experiment [2] is “inactive”.

On to `CC(=O)OC/C=C(C)/C=C/C=C(C)/C=C/C1=C(C)CCCC1(C)C`, for which the values for the activity, negative = cell killing in experiment [1] (setting [6]), in experiment [1] (setting [7]) and in experiment [1] (setting [9]) were -7.14%, -23.4% and -13.6%, respectively. Moreover, the Potency entry in experiment [2] is “inactive”.

In the case of `CN1C(CSCC(F)(F)F)Nc2cc(Cl)c(S(N)(=O)=O)cc2S1(=O)=O` (configuration not stated), the activity, negative = cell killing in experiment [1] (setting [6]) was -3.33%; in experiment [1] (setting [9]), -15.1%. In experiment [2], the Potency entry is “inactive”.

For `O=C(NO)c1ccccc1`, the activity, negative = cell killing was -25.1% in experiment [1] (setting [10]); -20.6% in experiment [1] (at 91.6 µM (top of the series), tumour line D); -13.7% in experiment [1] (setting [11]). Also, in experiment [2], the Potency entry is “inactive”. In experiment [3], the max response is -1.37%. In experiment [4], the outcome was inactive.

Turning to `Cc1cc(O)c2c(O)c3c(O)cccc3cc2c1`, the activity, negative = cell killing in experiment [1] (setting [6]) is -27.7%. Further, the Potency in experiment [1] (tumour line A) was 14.1 µM (active). Moreover, in experiment [2], the Potency result was “inactive”.

For `CCOC(=O)c1ccc(OCCN2C[C@H](O)[C@@H](O)[C@H](O)[C@H]2CO)cc1`, the activity, negative = cell killing in experiment [1] (setting [6]) is 0.0726%; in experiment [1] (setting [7]) it was -4.04%; in experiment [1] (setting [9]) it was 1.63%. Besides, the Potency result in experiment [2] is “inactive”.

Consider `CC(=O)[C@@]1(O)CC[C@H]2[C@@H]3C[C@H](C)C4=CC(=O)CC[C@]4(C)[C@H]3CC[C@@]21C`, for which the results for the activity, negative = cell killing in experiment [1] (setting [6]), in experiment [1] (setting [7]) and in experiment [1] (setting [9]) were -5.63%, -15.6% and -11.3%, respectively. The Potency entry in experiment [2] and in experiment [5] was “inactive” each time.

These data come from PubChem BioAssay (NCATS).
